# D3 antag: qHTS of D3 Dopamine Receptor Antagonist: qHTS. D(3) dopamine receptor (Homo sapiens), P35462. D3R cells, DiscoveRx beta-arrestin luminescence, antagonist mode; hits give low values. max response, negative = inhibition, %. 360,000 tested, 2.5% active. AID 652054, 2013; in the data active = max response below about -50%; inconclusive = no clear call, values can overlap the other calls; note: % is set by controls: 0 for no effect and ±100 for the full control effect
# Target sequence (P35462 whole entry, looked up): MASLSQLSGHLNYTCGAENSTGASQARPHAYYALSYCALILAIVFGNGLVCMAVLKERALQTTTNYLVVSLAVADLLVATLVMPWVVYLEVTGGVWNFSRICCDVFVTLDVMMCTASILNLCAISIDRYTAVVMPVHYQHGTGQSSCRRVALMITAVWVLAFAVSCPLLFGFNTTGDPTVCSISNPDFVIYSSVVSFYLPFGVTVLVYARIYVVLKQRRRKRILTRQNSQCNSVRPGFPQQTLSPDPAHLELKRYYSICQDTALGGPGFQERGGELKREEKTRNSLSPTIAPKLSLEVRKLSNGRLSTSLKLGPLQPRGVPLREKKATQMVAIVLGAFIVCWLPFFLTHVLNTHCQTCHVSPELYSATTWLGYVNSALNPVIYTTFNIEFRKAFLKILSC
#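 Cells expressing the human receptor were seeded at 1500 cells/well, incubated overnight at 37 degrees C in 5% CO2, then exposed to library compounds with dopamine controls for 90 minutes at 37 degrees C before luminescent detection.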
# TGFb inhibitor: qHTS for Inhibitors of TGF-b; HepG2 CAGA-GFP TGF-b/SMAD3 reporter, GFP fluorescence, 18 h; TGF-beta stimulated, 500 pg/mL final; Potency, µM (highest dose often 46.1 µM), inactives show at the highest dose activity, negative = inhibition, usual class: inhibitors; 410,000 tested, 1.2% active; AID 588855, 2011; note: potency is the fitted concentration of half-maximal effect; % is set by controls: 0 for no effect and ±100 for the full control effect; nearly all actives have a fitted effect of over 65% in size
#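 Cell-based qHTS in HEPG2 carrying a CAGA-GFP Smad reporter; compounds added before 500 pg/mL final TGF-beta, 18 h incubation at 37 degrees C, GFP fluorescence quantified per cell by imaging cytometry.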
# DRD3 agonist: qHTS of D3 Dopamine Receptor Agonist: qHTS. max activation, %. 410,000 tested, 0.58% active. D(3) dopamine receptor (Homo sapiens), P35462. D3R DiscoveRx beta-arrestin cells, luminescence, 90 min. AID 652048, 2013; in the data active = max activation above about 30%; note: 0% is about no effect
#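 Agonist mode: compounds and dopamine controls were applied to plated cells for 90 min at 37 degrees C after an overnight attachment at 1500 cells/well. Luminescent read-out followed 30 - 60 minutes at room temperature with DiscoveRx detection reagent.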
# HepG2 tox-1: qHTS for Inhibitors of TGF-b: Cytotox Counterscreen; HepG2 CAGA-GFP viability, ATP luminescence, 18 h; Potency, µM (top dose mostly 46.1 µM), inactives show at the highest dose activity change, negative = cytotoxicity, usual class: cytotoxic; 410,000 tested, 0.76% active; note: potency is the fitted concentration of half-maximal effect
#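 CellTiter-Glo luminescence gave cytotoxicity after 18 hours at 37 degrees C. The cells were HepG2 CAGA-GFP in 1% FBS DMEM, stimulated with 500 pg/mL TGF-beta after compound addition. %Activity was normalised to no-cell wells (complete cell-killing) and DMSO (no toxicity), and curves were fitted and classified.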
# ATXN2 expr inh: Primary qHTS for Inhibitors of ATXN expression | HEK-293 ATXN2-luciferase reporter, luminescence, 24 h | Potency, µM (highest dose often 57 µM), for inactives: top-dose activity change, negative = inhibition, actives largely listed as inhibitors | 360,000 tested, 0.72% active | AID 1745845, 2022; note: potency is the fitted concentration of half-maximal effect; % is set by controls: 0 for no effect and ±100 for the full control effect; nearly all actives have a fitted effect of over 55% in size
#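 ATXN2-luciferase reporter cells (luciferase flanked by upstream and downstream ATXN2 gene portions) were treated 24 h at 37 °C with compounds at up to 57 uM. SteadyGlo luminescence gave expression; GF-AFC fluorescence gave viability.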
# ATXN viability: Viability Counterscreen for Primary qHTS for Inhibitors of ATXN expression; S2 cells (HEK-293 line with an ATXN2-luciferase reporter) viability, CellTiter-Fluor protease fluorescence, 24 h; Potency, µM (series often up to 56.7 µM), most hits filed as cytotoxic; 400,000 tested, 0.49% active; AID 651635, 2014; note: potency is the fitted concentration of half-maximal effect; nearly all actives have a fitted effect of over 40% in size
# TGFb confirm: qHTS for Inhibitors of TGF-b: Confirmation of Cherry Picks. shares compounds with TGFb inhibitor. HepG2 CAGA-GFP TGF-b reporter, GFP fluorescence, 18 h; cells stimulated with TGF-beta, 500 pg/mL. Potency, µM (doses to about 46.1 µM), for inactives: top-dose activity, negative = inhibition, usual class: inhibitors. 1,600 tested, 63% active. AID 720534, 2013; note: potency is the fitted concentration of half-maximal effect; % is set by controls: 0 for no effect and ±100 for the full control effect; nearly all actives have a fitted effect of over 65% in size
# HepG2 tox-2: qHTS for Inhibitors of TGF-b: Cytotox Counterscreen for Cherry Picks; HepG2 CAGA-GFP viability, ATP luminescence, 18 h; cells stimulated with TGF-beta, 500 pg/mL; shares compounds with TGFb inhibitor; 1,600 tested, 27% active; Potency, µM (titrated, usually from 46.1 µM), for the others: at the top dose activity, negative = cytotoxicity, usual class: inhibitors; note: potency is the fitted concentration of half-maximal effect; % is set by controls: 0 for no effect and ±100 for the full control effect; nearly all actives have a fitted effect of over 70% in size
# CCL64 TGFb inh: qHTS for Inhibitors of TGF-b: CCL64 Cells Orthogonal Assay for Cherry Picks; shares compounds with TGFb inhibitor; CCL64 CAGA-GFP reporter, TGF-b stimulated, GFP fluorescence, 18 h; Potency, µM (highest dose often 46.1 µM), for the others: top-dose activity, negative = inhibition, most hits filed as inhibitors; 1,600 tested, 41% active; AID 720536, 2013; note: potency is the fitted concentration of half-maximal effect; nearly all actives have a fitted effect of over 65% in size
# TGFb COP inh: qHTS for Inhibitors of TGF-b: Hit Validation in HepG2 Cells using COP promoter; Potency, µM (top dose mostly 46.1 µM), inactives show at the highest dose activity, negative = inhibition, most hits filed as inhibitors; HepG2 COP-GFP TGF-b reporter, GFP fluorescence, 18 h; cells stimulated by added recombinant TGF-beta; 1,600 tested, 3% active; shares compounds with TGFb inhibitor; note: potency is the fitted concentration of half-maximal effect; nearly all actives have a fitted effect of over 70% in size
# The depositor's hits bear a star; i = inactive; ? = inconclusive; . = no result shown. A selection: hits, their analogues and other compounds. The true share with any hit is near 4.7%. Unless noted, calls come from the whole dose curve; as a rule, active = well fitted curve in the direction sought with a large enough effect; inconclusive = small, poorly fitted or top-dose-only effect, or another doubt; inactive = no such curve, though single readings can be large; an effect the other way counts as inactive or inconclusive.
SMILES,D3 antag,TGFb inhibitor,DRD3 agonist,HepG2 tox-1,ATXN2 expr inh,ATXN viability,TGFb confirm,HepG2 tox-2,CCL64 TGFb inh,TGFb COP inh
CCOC(=O)c1cc([N+](=O)[O-])sc1NC(=O)c1ccc(S(=O)(=O)N2CC3(C)CC2CC(C)(C)C3)cc1 (centres undefined),11.4,?,7.3,5.7%,-24.7%,?,?,?,?,-8.0%
NC(=S)N/N=C\c1c(OCc2ccccc2Cl)ccc2ccccc12,-18.1,6.31µM*,-20.7,-5.1%,?,i,5.8µM*,?,8.2µM*,34.3%
CC(=O)NC(NC(=S)Nc1ccc(C)cc1C)C(Cl)(Cl)Cl (centres undefined),13.3,-16.5%,-4.1,-11.9%,.,i,.,.,.,.
CC(C)c1cccc(NC(=O)COC(=O)c2ccccc2OCc2cccc(Br)c2)c1,.,-22.3%,.,-24.5%,.,.,.,.,.,.
CC(NC(=O)OCc1ccccc1)c1ccccc1 (centres undefined),-9.8,10.1%,0.7,-2.9%,-1.0%,i,.,.,.,.
O=C(OCC(COC(=O)c1cccnc1)(COC(=O)c1cccnc1)COC(=O)c1cccnc1)c1cccnc1,.,.,4.6,.,-4.7%,i,.,.,.,.
Cc1cccc(NCc2ccc(O)c3ncccc23)c1C,-26.6,11.2µM*,-19.9,-11.6%,-26.5%,i,10.3µM*,-23.2%,?,13.8%
CCC[C@H]1NC(=O)[C@H](C)N(C)C(=O)C(C)(C)C(=O)C(C)NC(=O)[C@H](Cc2ccc(OC)cc2)N(C)C(=O)[C@H](C(C)C)N(C)C(=O)CNC(=O)[C@H](CC(C)C)N(C)C(=O)CNC(=O)[C@H]([C@@H](C)CC)OC(=O)[C@H]1C (some centres undefined),48.8,1.12µM*,-4.4,-7.3%,?,?,0.366µM*,?,0.291µM*,95.9%
CC(C)CCCCCCCCCCCCC(=O)NCC(=O)NC1C(C)OC(Nc2ncnc3nc[nH]c23)C(O)C1O (centres undefined),-10.2,0.355µM*,13.2,-25.4%,?,?,1.03µM*,?,0.517µM*,-28.6%
Cc1ccc2nc(SCC(=O)Nc3cc(C(F)(F)F)ccc3N3CCOCC3)[nH]c2c1,-15.3,10µM*,-3.0,-20.0%,-19.8%,?,1.84µM*,-8.8%,0.731µM*,-18.5%
O=C(Cc1ccccc1[N+](=O)[O-])NC1CCN(Cc2ccccc2)CC1,0.0,-9.1%,-25.4,-48.7%,5.5%,i,.,.,.,.
Cc1ccc(Nc2nc(-c3cccnc3)nc3ccccc23)cc1,33.5,?,3.9,20µM*,?,?,?,?,?,36.0%
CCS(=O)(=O)c1ncc(Cl)c(C(=O)Nc2ccc(S(=O)(=O)N3CCCC(C)C3)cc2)n1 (centres undefined),0.0,4.47µM*,-32.7,4.47µM*,8.91µM*,8.91µM*,4.11µM*,5.17µM*,2.59µM*,7.31µM*
CCN1c2ccccc2-c2nc(SCC(=O)Nc3cc(F)ccc3F)ncc2S1(=O)=O,.,8.6%,0.8,-2.3%,-20.5%,i,.,.,.,.
Cc1cccc(N2CCN(C(=O)CCCSc3nc4ccccc4[nH]3)CC2)c1C,48.1,?,10.5,-34.3%,-21.8%,i,?,?,13µM*,40.6%
Cc1ccc(OC(C)C(=O)Nc2ccncc2)cc1C (centres undefined),3.3,10µM*,14.3,-60.8%,?,i,?,?,1.1%,40.4%
O=C(NC(=S)Nc1ccc(Br)c(Cl)c1)C1CC1,-17.4,1.58µM*,-6.3,-34.9%,12.0%,i,0.82µM*,2.06µM*,?,35.4%
Cc1ccc(-c2nc3ccc(Br)cn3c2Cc2cccc(F)c2)cc1,5.4,11.2µM*,7.5,-10.8%,67.9%,i,?,-15.8%,?,-1.6%
O=S(=O)(NCCOc1ccccc1Cl)c1ccc2oc3ccccc3c2c1,56.6,15.8µM*,2.8,-28.6%,2.1%,i,18.4µM*,?,?,88.0%
C=CCNC(=S)N/N=C(\C)c1ccccn1,-89.7*,2.82µM*,-7.8,-26.2%,-90.7%,.,10.3µM*,?,1.3µM*,-3.7%
Cc1ccccc1NC1=CC(=O)CC(C)(C)C1,-11.0,1.0%,-6.3,-1.4%,0.8%,i,.,.,.,.
O=C(NCCc1cccs1)C1CC(c2ccccc2F)=NO1 (centres undefined),-6.2,?,2.0,2.6%,23.1%,i,-2.5%,7.2%,0.7%,1.2%
CCCCCCSc1nc(N)c2c3c(sc2n1)CCCC3C (centres undefined),.,.,7.9,-51.3%,.,.,.,.,.,.
O=C(O)c1c2c(nc3ccccc13)CCCC2,.,-3.0%,.,9.4%,.,.,.,.,.,.
